Assay outcomes as filed in PubChem.
Shown are actives, neighbours in structure and some others; about 28% of the full set was active somewhere.
CYP2C9 inh – blockers of cytochrome P450 2C9 activity – biochemical, luminescence, ADME assay, primary screen | inhibition, % at 5 µM | 96,000 tested, 20% active | CYP2C9 Supersomes, luciferin-H conversion;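 active = blocking of liver enzyme CYP2C9 beyond about 50% at 5 µM, limit read from the data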
Target sequence (P11712 whole entry, looked up): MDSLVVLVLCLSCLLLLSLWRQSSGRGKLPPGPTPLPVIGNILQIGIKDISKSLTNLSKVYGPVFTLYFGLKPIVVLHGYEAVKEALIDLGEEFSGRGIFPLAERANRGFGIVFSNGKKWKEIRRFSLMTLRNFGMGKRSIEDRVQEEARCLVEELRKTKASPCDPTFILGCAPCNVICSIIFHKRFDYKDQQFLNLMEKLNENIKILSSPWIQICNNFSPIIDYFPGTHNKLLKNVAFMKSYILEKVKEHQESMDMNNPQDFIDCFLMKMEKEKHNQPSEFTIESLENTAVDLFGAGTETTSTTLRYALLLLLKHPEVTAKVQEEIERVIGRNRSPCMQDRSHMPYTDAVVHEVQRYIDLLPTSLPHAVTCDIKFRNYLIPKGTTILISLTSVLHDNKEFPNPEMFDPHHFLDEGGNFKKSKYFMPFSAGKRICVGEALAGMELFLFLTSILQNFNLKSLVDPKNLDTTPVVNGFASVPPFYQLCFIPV
CYP2C9 activ – human CYP2C9 activators, primary screen, biochemical, luminescence; activation factor at 5 µM; 96,000 tested, 1.4% active; recombinant CYP2C9, luciferin-H conversion; hits give high values; factor 1 = untreated enzyme, 0 = blocked; Cytochrome P450 2C9 (Homo sapiens), P11712;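 active = activation factor of 2 or more for CYP2C9 at a 5 µM dose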;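 note: 0 = sulfaphenazole-blocked wells and 1 = vehicle-only wells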
CYP2C19 inhib – blockers of cytochrome P450 2C19 activity – biochemical, luminescence, ADME assay, primary screen; CYP2C19 Supersomes, luciferin-H EGE luminescence, 30 min; inhibition, % at 5 µM; 96,000 tested, 21% active; AID 778, 2007;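 active = CYP2C19 inhibition above a set limit at 5 µM in the primary screen, cut at about 50% in these data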;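 note: plate controls were negative control wells for no effect and 2.5 mM tranylcypromine positive control for full effect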
PLK1 inh – human PLK1 kinase inhibitors, primary screen, biochemical, TR-FRET | inhibition, % at 10 µM | 97,000 tested, 0.53% active | recombinant PLK1 kinase, TR-FRET peptide phosphorylation | AID 619, 2007;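 active = inhibition of 50% or more in the single-concentration screen; inactive = inhibition below 50%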;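 note: 0% = DMSO max control and 100% = H-89 dihydrochloride min control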
CYP2C19 act – human CYP2C19 activators, primary screen, biochemical, luminescence; recombinant CYP2C19, luciferin-H EGE luminescence; hits give high values; 0 = fully inhibited enzyme, 1 = untreated enzyme; activation factor at 5 µM; 96,000 tested, under 10 active;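 active = activation factor of at least 2 at 5 µM in the primary screen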;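 note: 0 = wells with 2.5 mM tranylcypromine and 1 = vehicle-only wells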
PLK1 PBD inh – Plk1 polo box domain binding inhibitors, primary screen, biochemical, fluorescence polarization; AID 693, 2007; 97,000 tested, 0.13% active; Plk1 PBD phosphopeptide binding; inhibition, %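 (tested at about 20 µM)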; in the data active = inhibition above about 34%, passing the limit was not always enough
* marks the source's active call; other numbers are inactive results; · = no result given.

SMILES	CYP2C9 inh	CYP2C9 activ	CYP2C19 inhib	PLK1 inh	CYP2C19 act	PLK1 PBD inh
O=C(CCCOc1ccc(Cl)cc1Cl)N1CCN(c2ccccn2)CC1	43	0.6	76*	·	0.2	·
O=C(c1ccc(-c2ccccc2)cc1)N1CCN(c2ncccn2)CC1	64*	0.4	44	-4	0.6	2
O=C(NC1CCCCC1)Sc1ccc(Cl)cc1	42	0.6	20	-7	0.8	-9
O=C(CSc1nnc(-c2cccs2)n1-c1ccccc1)N1CCOCC1	-2	1	-6	-6	1.1	3
OC(Cn1nnc2ccccc21)Cn1c(C(F)(F)F)nc2ccccc21 (configuration not stated)	57*	0.4	35	-6	0.7	-22
COc1cccc(-c2nc(NCCN3CCOCC3)c3ccccc3n2)c1O	56*	0.4	32	-10	0.7	-15
CC(=O)c1coc2ccc(OCC(=O)O)cc12	·	·	·	0	·	9
O=C(CNS(=O)(=O)c1ccccc1)Nc1ccc(C(F)(F)F)cc1	30	0.7	51*	-10	0.5	24
COc1ccc(OC)c(S(=O)(=O)N2CCC(C(=O)Nc3ccc(C)c(C)c3)CC2)c1	-145	2.5*	29	-4	0.7	10
Cc1ccc(CSc2nnc(-c3cccnc3)o2)cc1	58*	0.4	70*	-5	0.3	-3
CC(C)C(NC(=O)c1cccs1)c1nnc(SCC(=O)Nc2nccs2)n1C (configuration not stated)	41	0.6	6	15	0.9	16
COc1ccccc1C1CC(c2ccc(C)cc2)Nc2ncnn21 (configuration not stated)	31	0.7	88*	-10	0.1	28
NC(=O)CN1CCOCCOCCN(CC(N)=O)CCOCCOCC1	·	·	·	-12	·	1
CC1(C)CC(=O)C2(CC3=C(CC(C)(C)CC3=O)O2)C(=O)C1	-5	1	-3	-4	1	5
CCOC(=O)c1[nH]c(COC(=O)CCCOc2ccccc2)c(C(=O)OCC)c1C	80*	0.2	45	·	0.6	·
CCCn1c(SCc2ccc(Cl)cc2)nc2c1c(=O)[nH]c(=O)n2C	47	0.5	67*	8	0.3	-26
O=C(COC(=O)c1ccc(S(=O)(=O)N2CCCC2)cc1)NCc1ccc(F)cc1	26	0.7	23	-17	0.8	26
O=C(CCc1nc(-c2ccccc2F)no1)Nc1ccc(Oc2ccccc2)cc1	22	0.8	8	-13	0.9	-17
Cc1cccc(N(CC(=O)Nc2c(C)n(C)n(-c3ccccc3)c2=O)S(C)(=O)=O)c1C	12	0.9	91*	-6	0.1	24
COCCOc1nc2c(c(=O)n(C)c(=O)n2C)n1Cc1cccc(OC)c1	36	0.6	12	-11	0.9	-7
COc1ccc(/C=N/NC(=O)C(=O)NCc2cccnc2)cc1OC	-2	1	-6	-2	1.1	1
Cn1c(SC/C=C/c2ccccc2)nnc1-c1cccs1	·	·	·	-14	·	3
CCCCNC(=O)CSc1nnc(-c2ccc(S(=O)(=O)N3CCCC3)cc2)n1C	·	·	·	-10	·	10
COc1ccc(-c2cc(C(=O)N3CCN(c4ccccn4)CC3)c3ccccc3n2)cc1	77*	0.2	59*	-4	0.4	17
CC(C)(C)C1CCc2c(C(=O)N/N=C/c3cccs3)csc2C1 (configuration not stated)	63*	0.4	35	-9	0.7	-1
O=C(N1CCCCCC1)N1CCN(S(=O)(=O)N2CCCCC2)CC1	33	0.7	32	-1	0.7	-8
COC(=O)Nc1ccc(OCc2ccccc2)cc1	20	0.8	46	-4	0.5	8
CN(C)CCNc1oc(-c2cccc(Cl)c2)nc1C#N	9	0.9	2	-2	1	27
